Screening data: PubChem, National Center for Advancing Translational Sciences (NCATS)
Shown are actives, neighbours in structure and some others; about 3.6% of the full set was active somewhere.
Sfp inh: Sfp phosphopantetheinyl transferase inhibition; Biochemical Sfp PPTase activity, qHTS; AID 1490; Q9F4F7; Potency, µM, inactives show largest response in the series, negative = inhibition, usual class: inhibitors; 310,000 tested, 3.5% active;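 also: the enzyme is Sfp with the accession as filed and its product quenches rhodamine fluorescence; 0% = enzyme reaction without inhibitor and -100% = no enzyme wells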
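Reaction rates are the 30-min fluorescence difference (ex 525, em 598 nm) in wells containing 15 nM Sfp, 5 uM rhodamine-CoA and 12.5 uM BHQ-2-YbbR at pH 7.6 with 10 mM MgCl2.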
IMPase Li inh: IMPase inhibition in cells with lithium potentiation; CHO-M1 cells, IP1 TR-FRET (IP-One), carbachol + lithium; Potency, µM (top dose mostly 59.4 µM), for the others: at the top dose activity, negative = IMPase inhibition, most hits filed as inhibitors; 210,000 tested, 0.35% active;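 also: IP1 builds up when IMPase is blocked and the TR-FRET signal falls; plate controls were basal vehicle for no effect and high inhibitor control for full effect; nearly all actives have a fitted effect of over 50% in size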
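CHO cells stably expressing M1 receptor (2000/well, cultured 16–30 h) treated 30 min at 37C with compound plus low lithium. Cytosolic IP1 by TR-FRET (665/620 ratio and 620 channel) after 10 min lysis; AC50 by Hill fit.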
KAT2A inh: blocks human GCN5L2 histone acetyltransferase | Potency, µM (series often up to 58.9 µM), for the others: at the highest dose activity change, negative = inhibition, usual class: inhibitors | GCN5L2 HAT assay, ThioGlo1 CoA-SH fluorescence | 390,000 tested, 0.21% active | AID 504327 | Q92830; also: % is scaled to controls: 0 for no effect and ±100 for the full control effect
Target sequence (Q92830 whole entry, looked up): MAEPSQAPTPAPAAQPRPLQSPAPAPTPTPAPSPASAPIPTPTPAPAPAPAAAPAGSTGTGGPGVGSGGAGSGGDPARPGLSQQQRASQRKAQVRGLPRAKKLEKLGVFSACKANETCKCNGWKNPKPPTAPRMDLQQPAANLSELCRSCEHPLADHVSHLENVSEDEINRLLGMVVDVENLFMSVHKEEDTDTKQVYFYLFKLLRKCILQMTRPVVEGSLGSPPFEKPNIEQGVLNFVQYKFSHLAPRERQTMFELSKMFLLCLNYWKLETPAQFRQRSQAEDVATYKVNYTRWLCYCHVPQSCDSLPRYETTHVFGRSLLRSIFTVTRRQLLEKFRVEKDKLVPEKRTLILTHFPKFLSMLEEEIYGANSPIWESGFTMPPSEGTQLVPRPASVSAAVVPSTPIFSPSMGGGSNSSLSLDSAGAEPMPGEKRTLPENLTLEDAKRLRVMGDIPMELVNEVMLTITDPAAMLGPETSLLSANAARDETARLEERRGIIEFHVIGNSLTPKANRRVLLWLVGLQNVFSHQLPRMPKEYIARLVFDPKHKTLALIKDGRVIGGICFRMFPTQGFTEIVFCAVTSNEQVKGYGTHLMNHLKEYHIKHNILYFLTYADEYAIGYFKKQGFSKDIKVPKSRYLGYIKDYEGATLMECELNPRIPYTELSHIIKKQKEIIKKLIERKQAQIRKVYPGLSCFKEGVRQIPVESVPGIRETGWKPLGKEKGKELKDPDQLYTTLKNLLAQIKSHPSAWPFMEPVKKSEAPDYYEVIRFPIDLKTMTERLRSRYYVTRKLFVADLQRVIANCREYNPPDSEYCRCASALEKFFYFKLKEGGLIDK
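Free CoA generated was detected with ThioGlo1 (50uM) fluorescence at Ex340nm/Em540nm, read immediately and after 20 min at room temperature. Enzyme, 20 nM in HEPES pH 7.5 buffer, saw compounds 15 min before adding 75uM H3(1-25) peptide and 70uM acetyl-CoA.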
NPSR antag: neuropeptide S receptor (human) antagonism, cAMP. 220,000 tested, 1% active. CHO-NPSR cells, cAMP TR-FRET, antagonist mode. Potency, µM (highest dose often 38.3 µM), for the others: at the highest dose activity change, negative = inhibition, hits mostly inhibitors. Q6W5P4; also: % is scaled to controls: 0 for no effect and ±100 for the full control effect; nearly all actives have a fitted effect of over 50% in size
Epigenetic derep: epigenetic control regulation, reporter derepression. murine LDR cells, GFP reporter derepression, 30 h. Potency, µM (doses to about 53.9 µM), for the others: at the highest dose GFP activation, most hits filed as activators. 280,000 tested, 0.2% active. AID 1865; also: % of control where 0% means no effect; nearly all actives have a fitted effect of over 60% in size
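Readout is the number of GFP-expressing murine LDR cells, counted by cytometry following washing. Cells were treated with compound for 30 h at 37 C; the stably integrated CMV-GFP locus is normally silent.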
KDM4E inh: blocks human JMJD2E demethylase activity | Potency, µM (titrated, usually from 57.1 µM), for inactives: at the top dose activity change, negative = inhibition, usual class: inhibitors | 230,000 tested, 1.6% active | JMJD2E catalytic domain, FDH-coupled NADH fluorescence (FDH is formaldehyde dehydrogenase) | B2RXH2; active = well fitted inhibition curve with a large enough effect, not every such curve was filed as active; inconclusive = small, poorly fitted or top-dose-only effect, or another doubt; inactive = no such curve, though single readings can be large or run the other way;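 also: 0% = wells with enzyme and -100% = buffer wells without enzyme; nearly all actives have a fitted effect of over 50% in size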
* hit, by the source's call; ? = inconclusive; / = no result shown; ! = not confirmed by another sample; [ ] = dose if it differs, or a comment. Unless noted, calls follow the shape of the dose curve; as a rule, active = well fitted curve in the direction sought with a large enough effect; inconclusive = small, poorly fitted or top-dose-only effect, or another doubt; inactive = no such curve, though single readings can be large; an effect the other way counts as inactive or inconclusive. Potency is read from the fitted curve at half-maximal effect.

SMILES	Sfp inh	IMPase Li inh	KAT2A inh	NPSR antag	Epigenetic derep	KDM4E inh
C[C@H](C(=O)OCO/N=[N+](\[O-])N1CCCC1)c1cccc2ccccc12	56µM*	/	/	/	/	/
COCC#Cc1ccc(C2C(C)CCC3C(=O)N4C(CCC(C)C4c4ccc(C#CCOC)cc4)C(=O)N32)cc1 (stereo unspecified)	3%	/	/	/	3%[10.1 µM]	/
O=C(NC(=S)Nc1nc2c(s1)CCCC2)c1ccc(C(=O)c2ccccc2)cc1	-11%	-6%	1%	-24%	0%	8%
CCOc1ccc(S(=O)(=O)Nc2cc(SCC(=O)O)c(O)c3ccccc23)cc1	-84%	/	19%	/	/	/
CC(=O)OCC1OC(C#CC(C)(C)C)C=CC1OC(C)=O (stereo unspecified)	?	/	/	/	5%[10.1 µM]	/
CCOc1ccc(NC(=O)c2ccc(N)cc2)cc1	16%	3%	-3%	11%[46.1 µM]	-1%	6%
Nc1nc2[nH]cc(CCc3ccc(C(=O)NC(CCC(=O)O)C(=O)O)cc3)c2c(=O)[nH]1 (stereo unspecified)	11%	/	-2%	/	/	/
Cc1cccc[n+]1C1C(c2ccc([N+](=O)[O-])cc2)C(C#N)=C(C(=C=[N-])C#N)NC1(O)C1CC1 (stereo unspecified)	17%	0%	-3%	0%	2%	13µM*
COc1ccc(-c2noc(COc3ccc4c(c3)OCO4)n2)cc1OC	8%	-30%[38.3 µM]	-10%	8%[46.1 µM]	2%	-8%
CCn1cc(C(=O)N2CCN(c3ccccc3)CC2)c(=O)c2cc(S(=O)(=O)N(C)C3CCCCC3)ccc21	/	/	-2%	/	0%	/
O=[N+]([O-])c1ccc(O)c(/C=N/NC2=NS(=O)(=O)c3ccccc32)c1	29%	-18%	-22%	0%	0%	22µM*
COc1cc2c3nnc(-c4ccc(F)cc4)c-3cn(Cc3ccc(C)cc3)c2cc1OC	-28%	-7%[38.3 µM]	-4%	?	6.3µM*	?
O=C(O)c1cc(O)c2c(c1)[C@H]([C@H]1c3cc(C(=O)O)cc(O)c3C(=O)c3c(O[C@@H]4O[C@H](CO)[C@@H](O)[C@H](O)[C@H]4O)cccc31)c1cccc(OC3O[C@H](CO)[C@@H](O)[C@H](O)[C@H]3O)c1C2=O (stereo partly specified)	/	/	0.71µM*	/	/	/
CC1=C/C(=C/N(C)c2ccccc2)C(=O)S1	28µM*	0%[38.3 µM]	-15%	-12%[46.1 µM]	-1%	-24%
CCC(=O)N=c1sc2c(C)cc(C)cc2n1CC(=O)OC	13%	13µM*	?	?	5%	-12%
CCOC(=O)C1=C(CSc2nc(-c3ccncc3)ccc2C#N)OC(N)=C(C#N)C1c1cccnc1 (stereo unspecified)	79µM*	-2%[38.3 µM]	1%	-21%[46.1 µM]	-1%	-18%
O=C(CSc1ncnc2c1oc1ccccc12)OCc1ccccc1	2%	-6%[38.3 µM]	-16%	?	0%	-3%
C[C@@H]1C(=O)N(S(=O)(=O)c2ccc([N+](=O)[O-])cc2)[C@H]1c1ccccc1	-21%	/	/	/	/	/
CN(C)c1ccc(Nc2nc(N)c3ccccc3n2)cc1	25µM*	/	-6%	/	/	/
c1ccc(-c2nnc3sc(-c4csc5c4CCCC5)nn23)cc1	6.3µM*	28%	?	10µM*	0%	-6%
CN1CCc2c(sc3c2C(=O)NC(c2ccccn2)N3)C1 (stereo unspecified)	16µM*	-3%[38.3 µM]	-8%	-6%[46.1 µM]	3%	?
Cc1ccc(/C=N/n2c(-c3ccccn3)n[nH]c2=S)o1	28µM*	/	-22%	-7%	-1%	-8%
N=c1nc(N)nc(N)n1-c1ccc(S(N)(=O)=O)cc1	/	5%	/	/	/	/
CCOc1ccc(N2CC(NC(=O)c3ccc(S(=O)(=O)N4CCCCC4)cc3)CC2=O)cc1 (stereo unspecified)	/	/	0%	/	?	/
CCC(C)(C)n1nnnc1C(c1cc2ccc(OC)cc2[nH]c1=O)N1CCN(C2CCCCC2)CC1 (stereo unspecified)	3%	4%[38.3 µM]	-1%	-21%[46.1 µM]	-1%	?
SMILES	Sfp inh	IMPase Li inh	KAT2A inh	NPSR antag	Epigenetic derep	KDM4E inh
CC[C@H](NC(C)C)[C@H](O)c1ccc(O)c(O)c1	-17%	8%	3%	/	2%[16.9 µM]	11µM*
CN[C@@H]1[C@H](O[C@@H]2O[C@H](C)[C@@](O)(CO)[C@H]2O[C@H]2[C@H](O)[C@H](O)[C@H](N=C(N)N)[C@@H](O)[C@@H]2N=C(N)N)O[C@@H](CO)[C@H](O)[C@H]1O	0%	1%	-5%	/	0%	/
Cc1ccc(/C=N/N2C(=O)C3C(C2=O)C2C=CC3C23CC3)o1 (stereo unspecified)	-6%	7%	-7%	17%[46.1 µM]	-1%	0%
O=C(CCCCCNC(=O)c1ccccc1)N/N=C/c1ccc(O)cc1O	14%	8%	2%	-7%[46.1 µM]	0%	20µM*
CNC(=S)N/N=C/c1ccc(-c2ccc(C(=O)O)cc2)o1	45µM*	/	0%	38%	-1%	?
N#C/C(=C\c1ccc(O)c(O)c1)C(=O)c1ccc(O)c(O)c1	/	44%	-11%	-9%[46.1 µM]	-1%	2.5µM*
COc1cc(OC)cc(-c2nnc3n2N=C(c2ccc(OC)c(OC)c2)CS3)c1	9%	/	/	/	/	/
Cc1ccccc1OCC(=O)NN1C(=O)C2C3C=CC(O3)C2C1=O (stereo unspecified)	50µM*	10%	1%	16%	1%	-2%
CC(O)C(N)C(=O)O (stereo unspecified)	-9%	/	2%	/	/	/
Cc1nc2cnc(N3CCN(C)CC3)nc2n(Cc2ccc(F)cc2)c1=O	10%	23%	-4%	/	/	/
O=C(COc1ccc(F)cc1)NC1CC(=O)N(c2ccc3c(c2)OCCO3)C1 (stereo unspecified)	/	/	-2%	/	1%	/
Cc1ccc(C(=O)N(Cc2ccco2)Cc2ccco2)cc1	/	/	-4%	/	4%	/
O=C(NCc1ccccn1)c1ccc(-c2ccccc2)cc1	-1%	5%	-1%	16%	0%	5%
C=C(C)C(=O)OCCOCC	-9%	/	7%	/	/	/
Cc1cccc(CCNC(=O)CN(c2ccc(C(C)C)cc2)S(=O)(=O)c2c(C)nn(C)c2C)c1	/	/	0%	/	5%	/
O=C1[C@H]2[C@H]3[C@H](O)[C@H](O)C/C(=N/OC[C@@H](O)COCc4ccco4)[C@@H]3CC[C@@H]2C(=O)N1Cc1ccc2c(c1)OCO2	-5%	/	/	/	0%[10.1 µM]	/
Cc1ccc(CNC(=O)c2cc3c(=O)n(C)c4ccccc4c3n2C)o1	56µM*	24%[38.3 µM]	-4%	-3%[46.1 µM]	2%	?
CCN1C(C)=C(C(=O)OC)C(c2ccccc2)N2C(=O)[C@@]3(C(=O)OC)O[C@@]12C1C(=O)N(C)C(=O)C13 (stereo partly specified)	-7%	/	/	/	0%[10.1 µM]	/
CCOC(=O)c1sc2nc(C3CC3)cc(-c3ccc(F)cc3)c2c1N	-11%	11µM*	-17%	-12%[46.1 µM]	0%	?
Cc1ccc2[nH]c(=O)c(-c3nc4cc(C)ccn4c3NCc3ccco3)cc2c1	?	-1%[38.3 µM]	-5%	-12%[46.1 µM]	-1%	3.2µM*
C[C@H]1[C@H](C)CC[C@]2(C(=O)O)CC[C@]3(C)C(=CC[C@H]4[C@]3(C)C[C@@H](O)C3[C@](C)(CO)[C@H](O)[C@@H](O)C[C@]34C)[C@H]12 (stereo partly specified)	/	-1%	/	/	/	/
Cc1sc(NC(=S)NC(=O)c2ccco2)c(C#N)c1C	40µM*	-1%	-26%	-26%	-3%	0%
COC(=O)CC1C(=O)NCCN1C(=O)CSc1nc2ccccc2s1 (stereo unspecified)	71µM*	1%	-13%	11%	0%	-11%
